Test [1] has as its target Chromobox protein homolog 1 (Homo sapiens) (UniProt P83916). Put plainly: qHTS Validation Assay for Inhibitors of HP1-beta Chromodomain Interactions with Methylated Histone Tails (AID 488953). Also: nearly all actives have a fitted effect of over 50% in size. Also: potency is read from the fitted curve at half-maximal effect. Put shortly: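 Measured as loss of AlphaScreen luminescence from streptavidin donor and nickel acceptor beads (10 ug/mL final) bridging HP1-beta and biotin-H3(1-18)K9me3, each 50 nM. Compounds met the preassembled complex for 30 min at RT.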
On the technique in general: In qHTS, concentration-response curves come from the screen itself.

The target in test [2] is Methanococcus maripaludis chaperonin (MmCpn) (UniProt Q6LX38). Nature of the test: High-Throughput Screening for Modulators of Cytosolic Chaperonin Activity: MmCpn Primary Screen (AID 488978).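 Also: 50 nM MmCpn enzyme hydrolysing 30 µM ATP at 37 °C.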 In a few lines:
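ADP formation read by HTRF Transcreener, 665/590 nm emission after 320 nm excitation. Enzyme: archaeal chaperonin at 50 nM final; substrate ATP 30 uM final; 10 min, 37C, after 5 min compound preincubation at RT.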

In test [3] the target is Transient receptor potential cation channel subfamily V member 1 (Homo sapiens) (UniProt Q8NER1). Nature of the test: HTS Assay for Compounds that Act as Enhancers of the Vanilloid Receptor 1 (AID 488979). In a few lines:
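TRPV1-expressing cells loaded with Fluo-8 calcium dye; compounds added and calcium influx read kinetically for 3 min (agonist phase), then capsaicin at EC20 added and read 2 min more for enhancement. Fluorescence ex 480/em 520 nm.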

In test [4] the target is Thyrotropin receptor (Homo sapiens) (UniProt P16473). Nature of the test: qHTS Assay for Antagonists of the Thyroid Stimulating Hormone Receptor (AID 488980). Also: series mostly up to about 58 µM. In a few lines:
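TSHR-HEK293 cells; 70 uM RO 20-1724 PDE inhibitor; compound + EC80 TSH (4 nM final); anti-cAMP cryptate antibody/cAMP-d2 in lysis buffer, 30 min RT; HTRF 665/620 nm read.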

In test [5] the target is D(1A) dopamine receptor (Homo sapiens) (UniProt P21728). Nature of the test: HTS Assay for Allosteric Agonists of the Human D1 Dopamine Receptor: Primary Screen for Agonists (AID 488981). Also: potency is read from the fitted curve at half-maximal effect. Put shortly: (§1)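 Tetracycline-induced HEK293 T-REx cells force-coupled to calcium signalling were incubated overnight at 30 C and dye-loaded at room temperature. Calcium flux over 180 s after compound addition flagged agonists; a further 180 s read after EC20 dopamine flagged potentiators.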

The target is the same in test [6]. Put plainly: HTS Assay for Allosteric Agonists of the Human D1 Dopamine Receptor: Primary Screen for Antagonists (AID 488983).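 Also: calcium flux response to an EC80 dopamine challenge measured with no-wash dye; nearly all actives have a fitted effect of over 65% in size.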 Put shortly:
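Screening of inducible HEK293 T-REx D1 cells: compound first, EC80 dopamine 180 s later, each phase read kinetically for calcium over 180 s.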

The target is the same in test [7]. Nature of the test: HTS Assay for Allosteric Agonists of the Human D1 Dopamine Receptor: Primary Screen for Potentiators (AID 488982). Also: potency is read from the fitted curve at half-maximal effect. In a few lines: as §1
The target of test [8] is Tyrosyl-DNA phosphodiesterase 1 (Homo sapiens) (UniProt Q9NUW8). Put plainly: Confirmation Assay for Inhibitors of Tyrosyl-DNA Phosphodiesterase (TDP1) (AID 489007). Also: potency is read from the fitted curve at half-maximal effect; nearly all actives have a fitted effect of over 40% in size. The following applies: recombinant human TDP1 enzymatic activity, dose-response. In a few lines:
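Confirmation of primary-screen follow-ups in a qHTS format. Substrate cleavage by Tdp1 (1 nM) of a 3'-phosphotyrosine-FITC, 5'-biotin oligo (15 nM) was monitored as decreased AlphaScreen signal after a 5 min room-temperature reaction.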

Test [9] has as its target ATP-dependent 6-phosphofructokinase (Trypanosoma brucei brucei) (UniProt O15648). Put plainly: qHTS Assay to Find Inhibitors of T. brucei phosphofructokinase: hit validation (AID 492961).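 Also: luminescence reports ADP formed as PFK phosphorylates fructose-6-phosphate with ATP; series mostly up to about 51 µM.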 In a few lines: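 Percent activity derived from corrected luminescence, normalized between 0x and 1x enzyme controls, then fitted to concentration-response curves. Conditions: 1.25 nM PFK, 0.1 mM ATP, 0.5 mM F6P, 45 min RT.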

Test [10] can be described thus: Validation screen for small molecules that induce genotoxicity in human embryonic kidney (HEK293T) cells expressing luciferase-tagged ELG1 (AID 493106). In a few lines: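 Reporter-gene quantitative HTS in HEK293T cells carrying luciferase-tagged ELG1, whose level climbs under genotoxic stress. Compound exposure lasts 16 hr at 37 °C before luciferase detection.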

Inconclusive results are not listed. Active and inactive are the calls of the source. Calls follow the shape of the dose curve; as a rule, active = well fitted curve in the direction sought with a large enough effect; inconclusive = small, poorly fitted or top-dose-only effect, or another doubt; inactive = no such curve, though single readings can be large; an effect the other way counts as inactive or inconclusive.

Thyrotropin receptor (Homo sapiens), sequence (P16473 whole entry, looked up): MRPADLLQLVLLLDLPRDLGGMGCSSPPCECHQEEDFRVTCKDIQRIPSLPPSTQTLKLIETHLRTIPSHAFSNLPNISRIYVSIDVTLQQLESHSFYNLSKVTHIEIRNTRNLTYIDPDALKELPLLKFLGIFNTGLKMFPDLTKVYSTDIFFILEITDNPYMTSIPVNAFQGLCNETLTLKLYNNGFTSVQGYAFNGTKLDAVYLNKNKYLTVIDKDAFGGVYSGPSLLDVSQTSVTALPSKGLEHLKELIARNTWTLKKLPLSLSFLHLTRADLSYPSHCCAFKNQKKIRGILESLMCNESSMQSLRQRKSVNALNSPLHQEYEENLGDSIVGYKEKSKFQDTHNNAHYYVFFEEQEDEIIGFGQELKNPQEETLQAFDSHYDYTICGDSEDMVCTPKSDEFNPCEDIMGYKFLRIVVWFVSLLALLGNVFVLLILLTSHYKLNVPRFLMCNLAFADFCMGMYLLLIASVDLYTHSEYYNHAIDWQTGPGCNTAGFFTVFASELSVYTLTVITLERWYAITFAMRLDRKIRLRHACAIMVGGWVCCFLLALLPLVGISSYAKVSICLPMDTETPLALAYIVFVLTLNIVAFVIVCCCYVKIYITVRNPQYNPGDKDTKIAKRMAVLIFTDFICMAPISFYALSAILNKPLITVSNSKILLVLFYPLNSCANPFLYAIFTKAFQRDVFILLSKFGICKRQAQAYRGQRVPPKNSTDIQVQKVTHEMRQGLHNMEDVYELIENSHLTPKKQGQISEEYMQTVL
Methanococcus maripaludis chaperonin (MmCpn), sequence (Q6LX38 1-543): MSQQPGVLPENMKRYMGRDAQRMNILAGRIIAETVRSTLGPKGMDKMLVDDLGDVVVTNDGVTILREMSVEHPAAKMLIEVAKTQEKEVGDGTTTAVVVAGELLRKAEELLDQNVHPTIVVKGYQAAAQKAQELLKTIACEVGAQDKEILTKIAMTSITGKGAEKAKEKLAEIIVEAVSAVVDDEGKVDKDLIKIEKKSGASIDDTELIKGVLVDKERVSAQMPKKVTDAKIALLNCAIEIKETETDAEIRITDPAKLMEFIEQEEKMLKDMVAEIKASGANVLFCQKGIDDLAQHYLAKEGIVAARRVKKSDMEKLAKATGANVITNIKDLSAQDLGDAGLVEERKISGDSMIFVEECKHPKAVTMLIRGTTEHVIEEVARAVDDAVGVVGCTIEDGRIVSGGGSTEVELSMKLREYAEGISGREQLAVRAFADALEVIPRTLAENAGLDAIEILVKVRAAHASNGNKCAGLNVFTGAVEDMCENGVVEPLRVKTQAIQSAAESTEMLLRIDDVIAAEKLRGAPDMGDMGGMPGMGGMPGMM
Chromobox protein homolog 1 (Homo sapiens), sequence (P83916 whole entry, looked up): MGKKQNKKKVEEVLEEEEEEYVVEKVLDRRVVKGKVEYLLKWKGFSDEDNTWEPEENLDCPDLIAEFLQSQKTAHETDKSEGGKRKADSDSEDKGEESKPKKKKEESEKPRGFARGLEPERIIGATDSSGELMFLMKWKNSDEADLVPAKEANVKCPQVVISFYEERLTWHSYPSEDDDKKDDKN
Transient receptor potential cation channel subfamily V member 1 (Homo sapiens), sequence (Q8NER1 whole entry, looked up): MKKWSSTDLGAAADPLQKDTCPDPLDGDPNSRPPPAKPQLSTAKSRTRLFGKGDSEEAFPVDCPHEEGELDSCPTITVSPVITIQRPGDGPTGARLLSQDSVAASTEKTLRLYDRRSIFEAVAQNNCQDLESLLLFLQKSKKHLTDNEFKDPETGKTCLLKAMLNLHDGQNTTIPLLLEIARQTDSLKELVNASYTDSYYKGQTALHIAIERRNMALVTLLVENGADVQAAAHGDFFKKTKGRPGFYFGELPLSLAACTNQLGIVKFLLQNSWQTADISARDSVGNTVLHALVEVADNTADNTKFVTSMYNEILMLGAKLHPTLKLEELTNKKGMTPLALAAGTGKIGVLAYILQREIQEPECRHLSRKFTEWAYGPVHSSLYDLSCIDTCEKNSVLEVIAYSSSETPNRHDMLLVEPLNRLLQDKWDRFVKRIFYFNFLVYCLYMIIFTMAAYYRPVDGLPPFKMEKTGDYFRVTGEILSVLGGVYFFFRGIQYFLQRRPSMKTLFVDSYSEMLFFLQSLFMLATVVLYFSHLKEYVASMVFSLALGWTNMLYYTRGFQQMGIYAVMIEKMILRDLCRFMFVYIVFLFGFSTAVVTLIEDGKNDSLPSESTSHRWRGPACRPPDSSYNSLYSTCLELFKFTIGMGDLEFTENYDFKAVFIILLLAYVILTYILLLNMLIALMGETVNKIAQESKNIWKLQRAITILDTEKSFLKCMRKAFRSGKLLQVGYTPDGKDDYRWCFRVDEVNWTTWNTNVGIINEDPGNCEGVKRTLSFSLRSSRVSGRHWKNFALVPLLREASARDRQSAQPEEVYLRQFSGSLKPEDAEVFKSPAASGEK
D(1A) dopamine receptor (Homo sapiens), sequence (P21728 whole entry, looked up): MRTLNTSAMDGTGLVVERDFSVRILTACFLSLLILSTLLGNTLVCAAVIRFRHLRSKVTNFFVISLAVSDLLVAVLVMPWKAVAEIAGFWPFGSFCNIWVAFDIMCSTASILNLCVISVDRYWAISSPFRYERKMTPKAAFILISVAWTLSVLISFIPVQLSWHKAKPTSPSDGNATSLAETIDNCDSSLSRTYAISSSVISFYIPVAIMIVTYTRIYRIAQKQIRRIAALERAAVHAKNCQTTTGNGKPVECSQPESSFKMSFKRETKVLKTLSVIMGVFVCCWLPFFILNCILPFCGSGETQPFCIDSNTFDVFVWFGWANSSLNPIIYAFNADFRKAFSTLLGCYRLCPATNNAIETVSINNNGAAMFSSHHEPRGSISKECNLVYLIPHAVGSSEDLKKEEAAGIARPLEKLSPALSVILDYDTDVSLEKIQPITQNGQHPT
ATP-dependent 6-phosphofructokinase (Trypanosoma brucei brucei), sequence (O15648 whole entry, looked up): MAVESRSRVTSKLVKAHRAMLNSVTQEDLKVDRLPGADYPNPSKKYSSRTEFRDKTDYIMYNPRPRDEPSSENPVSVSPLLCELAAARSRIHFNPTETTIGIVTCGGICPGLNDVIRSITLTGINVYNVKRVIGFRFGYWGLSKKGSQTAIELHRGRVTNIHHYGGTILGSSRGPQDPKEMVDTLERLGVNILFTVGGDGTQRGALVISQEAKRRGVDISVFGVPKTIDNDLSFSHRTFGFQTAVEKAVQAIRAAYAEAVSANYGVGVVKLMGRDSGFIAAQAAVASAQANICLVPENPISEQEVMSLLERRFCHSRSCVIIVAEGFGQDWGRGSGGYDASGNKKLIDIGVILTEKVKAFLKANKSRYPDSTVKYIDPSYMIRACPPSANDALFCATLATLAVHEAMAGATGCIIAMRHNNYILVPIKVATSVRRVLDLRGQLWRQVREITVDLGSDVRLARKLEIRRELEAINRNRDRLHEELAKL
Tyrosyl-DNA phosphodiesterase 1 (Homo sapiens), sequence (Q9NUW8 whole entry, looked up): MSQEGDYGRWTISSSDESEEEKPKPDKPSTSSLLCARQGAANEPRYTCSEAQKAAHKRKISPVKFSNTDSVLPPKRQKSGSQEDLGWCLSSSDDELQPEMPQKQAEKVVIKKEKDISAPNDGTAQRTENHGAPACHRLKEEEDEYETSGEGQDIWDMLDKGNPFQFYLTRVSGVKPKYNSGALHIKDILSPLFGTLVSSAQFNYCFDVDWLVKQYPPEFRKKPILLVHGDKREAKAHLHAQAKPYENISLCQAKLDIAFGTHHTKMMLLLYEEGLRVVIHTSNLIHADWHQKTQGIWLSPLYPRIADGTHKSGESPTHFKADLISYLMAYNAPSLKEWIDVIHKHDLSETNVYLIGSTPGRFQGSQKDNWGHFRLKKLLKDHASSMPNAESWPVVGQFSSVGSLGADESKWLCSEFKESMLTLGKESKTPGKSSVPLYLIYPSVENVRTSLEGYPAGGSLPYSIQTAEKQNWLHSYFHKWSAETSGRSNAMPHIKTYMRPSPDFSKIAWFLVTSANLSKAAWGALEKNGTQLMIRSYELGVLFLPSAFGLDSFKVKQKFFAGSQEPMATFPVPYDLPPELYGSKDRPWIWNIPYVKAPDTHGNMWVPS

Take `CCc1cccc2c3c([nH]c12)C(CC)(CC(=O)O)OCC3` (centres undefined): the Potency result in test [1], in test [5] and in test [6] was “inactive” throughout. Also, the outcome in [2], in test [3] and in test [4] was inactive.
Consider `CS(=O)(=O)Nc1ccc([N+](=O)[O-])cc1Oc1ccccc1`, for which the Potency result in test [1], in test [5], in [7], in test [9] and in test [10] was “inactive” each time. For the same compound, the compound was called inactive in test [2], in [3] and in [4]. In [8], the Potency was 8.91 µM (active).
As to `COc1cc2nc(N(C)CCCNC(=O)C3CCCO3)nc(N)c2cc1OC` (centres undefined), the Potency result in test [1], in [5] and in [7] was “inactive” each time. In addition, in test [2], the call was inactive.
In the case of `CC(C)NCC(O)COc1ccc(CCOCC2CC2)cc1` (centres undefined), the Potency entry in test [1], in test [5] and in test [6] was “inactive” in each case. The call in [2] and in [3] was inactive.
Turning to `COc1cc2nc(N3CCN(C(=O)C4COc5ccccc5O4)CC3)nc(N)c2cc1OC` (centres undefined), the compound was classed as inactive in [2], in test [3] and in test [4]. For the same compound, the Potency result in [5] is “inactive”.
Regarding `NC12CC3CC(CC(C3)C1)C2`, the Potency entry in [1], in test [5], in [7] and in test [6] was “inactive” each time. The call in test [2] and in [3] was inactive.
For `Cc1cn([C@H]2C=C[C@@H](CO)O2)c(=O)[nH]c1=O`, the Potency result in [1], in test [5], in test [9] and in [10] was “inactive” throughout. In addition, the compound was called inactive in test [2], in [3] and in [4].
For `Cc1cn([C@H]2C[C@H](N=[N+]=[N-])[C@@H](CO)O2)c(=O)[nH]c1=O`, the Potency entry in test [1], in test [5], in test [7] and in [9] was “inactive” each time. Moreover, the call in [2] was inactive.
With `Cn1cnc2c1c(=O)[nH]c(=O)n2C`, the Potency result in [1], in [5] and in test [10] was “inactive” throughout. The compound was classed as inactive in [2], in [3] and in test [4].
As for `CCC1(C)CC(=O)NC1=O` (centres undefined), the Potency entry in test [1], in [5], in test [7] and in [6] was “inactive” throughout. Further, the compound was called inactive in test [2] and in test [3].
Turning to `NC(CO)C(=O)NNCc1ccc(O)c(O)c1O` (centres undefined), in test [1], the Potency is 35.5 µM (active). Further, the compound was classed as inactive in test [2] and in test [4]. Besides, the Potency result in [5], in test [7], in test [6] and in test [10] was “inactive” each time.
As for `Cn1c(=O)c2c(ncn2C)n(C)c1=O`, the Potency result in test [1], in test [5], in test [7] and in [6] was “inactive” in each case. Moreover, the outcome in test [2] and in [3] was inactive.
Turning to `COc1ccc2[nH]cc(CCNC(C)=O)c2c1`, the Potency result in [1], in test [5] and in [10] was “inactive” in each case. In addition, the call in [2], in [3] and in [4] was inactive.
For `COc1ccc2c(c1)c(CC(=O)O)c(C)n2C(=O)c1ccc(Cl)cc1`, the Potency result in [1], in test [5] and in [10] was “inactive” throughout. The compound was classed as inactive in [2], in test [3] and in test [4].
With `CCN1CCCC1CNC(=O)c1cc(S(=O)(=O)CC)c(N)cc1OC` (centres undefined), the Potency entry in test [1], in test [5] and in test [10] was “inactive” in each case. The compound was called inactive in [2].
For the compound `CCOC(=O)c1ncn2c1CN(C)C(=O)c1cc(F)ccc1-2`, the Potency entry in [1], in test [5] and in test [6] was “inactive” in each case. Also, the compound was called inactive in test [2] and in test [4].
With `C[C@](N)(Cc1ccc(O)c(O)c1)C(=O)O`, the Potency in test [1] was 1.89 µM (active). Besides, the result in test [2] and in test [3] was inactive. The Potency entry in [5], in test [6], in [9] and in test [10] was “inactive” throughout.
Consider `O=C1N(c2ccccc2)c2ccccc2C1(Cc1ccncc1)Cc1ccncc1`, for which the Potency result in [1], in [5], in test [9] and in test [10] was “inactive” in each case. For the same compound, the outcome in [2] and in [3] was inactive.
For `Clc1ccc2nsnc2c1NC1=NCCN1`, the Potency result in test [1], in test [5], in [9] and in test [10] was “inactive” each time. The outcome in test [2] was inactive.
Take `OCCN(CCO)c1nc(N2CCCCC2)c2nc(N(CCO)CCO)nc(N3CCCCC3)c2n1`: the Potency entry in test [1] and in test [10] was “inactive” in each case. Moreover, the compound was called inactive in test [2]. In addition, the Potency in [5] was 10 µM (active); in test [7], 2.91 µM (active).
As to `CN(C)CCCN1c2ccccc2CCc2ccc(Cl)cc21`, the Potency result in [1], in test [5] and in [7] was “inactive” throughout. The call in [2] and in test [4] was inactive.
With `CC#C[C@]1(O)CC[C@H]2[C@@H]3CCC4=CC(=O)CCC4=C3[C@@H](c3ccc(N(C)C)cc3)C[C@@]21C`, the Potency in [1] is 25.1 µM (active). Besides, the outcome in [2] was inactive. In addition, the Potency result in [5], in test [6], in [9] and in test [10] was “inactive” in each case.
For the compound `CC(C)(Oc1ccc(C2CC2(Cl)Cl)cc1)C(=O)O` (centres undefined), the Potency entry in [1], in [5] and in [9] was “inactive” in each case. The compound was classed as inactive in test [2], in [3] and in [4].
Consider `CN(C)CCC=C1c2ccccc2C=Cc2ccccc21`, for which the Potency result in test [1], in [5], in [7] and in [9] was “inactive” each time. Besides, the result in [2] and in [4] was inactive.
With `CC(C)Cc1ccc(C(C)C(=O)O)cc1` (centres undefined), the Potency entry in test [1], in test [5], in test [7] and in test [6] was “inactive” throughout. Moreover, the compound was called inactive in test [2] and in test [4].
With `CN1CCN(CCCN2c3ccccc3Sc3ccc(Cl)cc32)CC1`, the Potency in test [1] is 31.6 µM (active). The outcome in [2] and in [4] was inactive. Moreover, the Potency entry in [5], in [7] and in test [10] was “inactive” in each case.
Consider `O=C(c1ccc(OCCN2CCCCC2)cc1)c1c(-c2ccc(O)cc2)sc2cc(O)ccc12`, for which the Potency in [1] was 31.6 µM (active). In addition, in [2], the compound was called inactive. Further, the Potency result in test [5] and in test [6] was “inactive” in each case.
Regarding `COc1cc2nc(N3CCN(C(=O)c4ccco4)CC3)nc(N)c2cc1OC`, the Potency entry in test [1], in test [5], in test [7] and in [6] was “inactive” in each case. Moreover, the result in [2] and in [4] was inactive.
Take `Nc1nc2c(ncn2COC(CO)CO)c(=O)[nH]1`: the Potency entry in [1], in [5] and in [9] was “inactive” in each case. In addition, the compound was called inactive in [2], in [3] and in [4].
For `CN1CCN2c3ccccc3Cc3ccccc3C2C1` (centres undefined), the call in [2], in test [3] and in test [4] was inactive. The Potency entry in test [5] and in [7] was “inactive” throughout.
Regarding `CN(C)c1nc(N(C)C)nc(N(C)C)n1`, the Potency entry in [1], in test [5] and in test [9] was “inactive” throughout. Moreover, the compound was classed as inactive in test [2], in test [3] and in [4].
Consider `CCCNCC(O)COc1ccccc1C(=O)CCc1ccccc1` (centres undefined), for which the Potency result in test [1], in test [5] and in [10] was “inactive” throughout. Besides, the compound was classed as inactive in test [2] and in [4].
For the compound `Cc1cc(C(C)(C)C)c(O)c(C)c1CC1=NCCN1`, the Potency entry in [1], in [5] and in [7] was “inactive” each time. Further, the outcome in test [3] and in test [4] was inactive.
On to `O=C(C1CCCCC1)N1CC(=O)N2CCc3ccccc3C2C1` (centres undefined), for which the Potency result in test [1], in [5], in test [7] and in test [10] was “inactive” in each case. The compound was classed as inactive in test [2] and in test [3].
As to `CC12CC3CC(C)(C1)CC(N)(C3)C2`, the Potency entry in test [1], in test [5], in test [6] and in [10] was “inactive” each time. For the same compound, the call in test [2] and in test [4] was inactive.
For the compound `CNCCCC12CCC(c3ccccc31)c1ccccc12`, the Potency entry in test [1], in test [7] and in test [10] was “inactive” in each case. Further, the result in test [2] and in test [4] was inactive.

The values are drawn from PubChem BioAssay (NCATS).
